Laboratory results published in PubChem BioAssay.
A number with no mark means an inactive call. No rule for the calls is given here.

biological target: Pantothenate synthetase (Mycobacterium tuberculosis (strain ATCC 25618 / H37Rv)) (UniProt P9WIL5); assay: Coupled enzyme confirmation of inhibitors against recombinant Mtb PanC (AID 375); conditions: coupled enzyme assay; at 10 µM, hits give high values;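 also: 0% = full reaction with vehicle and 100% = no enzyme background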
Sequence (P9WIL5 whole entry, looked up): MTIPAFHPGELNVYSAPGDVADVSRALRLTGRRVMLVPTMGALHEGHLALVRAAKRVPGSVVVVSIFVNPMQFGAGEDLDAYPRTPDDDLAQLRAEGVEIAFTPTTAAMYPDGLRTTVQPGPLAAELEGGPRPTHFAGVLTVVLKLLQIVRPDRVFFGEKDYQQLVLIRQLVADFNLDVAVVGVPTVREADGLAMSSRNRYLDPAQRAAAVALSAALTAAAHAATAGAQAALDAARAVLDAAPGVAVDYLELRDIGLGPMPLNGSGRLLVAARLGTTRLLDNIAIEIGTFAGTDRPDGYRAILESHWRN

| Structure (SMILES) | inhibition [%] |
| --- | --- |
| O=C(CSc1ccc(-c2ccccc2)nn1)N1CCOCC1 | 0 |
| CCOC(=O)c1ccccc1NC(=O)CSc1nnc(COc2ccccc2C)n1C | 2 |
| COc1ccc2c(C)nc(Nc3nc(C)cc(C)n3)nc2c1 | 6 |
| CCS(=O)(=O)c1nc2ccccc2n1Cc1ccccc1Cl | 1 |
| Cn1c(SCC(=O)N2CCOCC2)nnc1-c1cccc(NC(=O)c2ccccc2F)c1 | 0 |
| COc1cccc(-n2nnc3c(=O)n(Cc4cccc(F)c4)cnc32)c1 | 4 |
| CC1(C)NC(=O)N(CC(O)CN2CCCCC2)C1=O (stereo not drawn) | 0 |
| CC(NO)C(C)(C)NO (stereo not drawn) | 8 |
| O=C1OCCC1Sc1ncnc2sc3c(c12)CCC3 (stereo not drawn) | 0 |
| O=C(c1ccc2snnc2c1)N1CCOCC1 | 3 |
| O=C(OCC(=O)c1c[nH]c2ccccc12)C1=COCCO1 | 0 |
| Cc1ccc(S(=O)(=O)NCCN2CCOCC2)cc1C | 3 |
| COC(=O)c1cn(-c2ccccc2)nc1C(=O)OC | 2 |
| Cc1cc(C)c(-c2cc(C(=O)Nc3c(C)n(C)n(-c4ccccc4)c3=O)[nH]n2)c(O)c1 | 0 |
| CCCn1c(=N)n(CC(=O)c2cccs2)c2ccccc21 | 3 |
| Cc1ccccc1NC(=O)NCCCN1CCN(C2CCCCC2)CC1 | 0 |
| Cc1cc(S(=O)(=O)N(Cc2ccccc2)Cc2ccc(N(C)C)cc2)ccc1-n1cnnn1 | 0 |
| O=C(Nc1cccc(NC(=O)c2cccnc2)c1)c1cccnc1 | 1 |
